Data: PubChem BioAssay (NCI)
Compounds without any hit were thinned out: in the full panel of roughly 83,000, 20% have a hit.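 Single-concentration screen, 48 h exposure, 96-well plates. Endpoint: percent growth. Below 10 = active.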 Values without a mark were called inactive. Active and inactive are the calls of the source.

Each compound was assayed on NCI-H23 lung (assay: NCI-60 one-dose screen, 48 h (100 = growth as untreated, 0 = no growth, -100 = all killed)). Settings: 10 µM unless noted.

SMILES	growth
O=c1ccc(N=Nc2ccccc2)ccc1Cl	16.4%
CCCCCCn1c(-c2ccc(C(=O)O/N=C(\N)c3ccc(OC)cc3)cc2)nc(-c2ccccc2)c1-c1ccccc1	-63.9% (active)
COc1ccc(C(=O)C[C@]2(O)C(=O)Nc3c(Cl)ccc(Cl)c32)cc1	44.3%
CCCCOc1nc2c(C)cccc2cc1-c1cc(-c2ccc(Cl)cc2)nc(-c2ccc(Cl)cc2)c1	110%
CSc1ncccc1C(=O)OCC(=O)Nc1oc(C)c2c(C)n[nH]c(=O)c12	99.3%
O=C(Oc1cccc2ccccc12)Oc1cccc2ccccc12	90.9%
COC(=O)[C@H](C)NC(=O)NC(=O)NC(=O)CI	86.2%
C[C@H](C(=O)Nc1ccc(S(N)(=O)=O)cc1)S(=O)(=O)c1ccccc1	94.3%
c1ccc2c(c1)Nc1ccncc1S2	99.5%
COc1ccc(C2CC(c3ccc(Nc4ccnc5cc(Cl)ccc45)cc3)=NN2C=O)cc1 (centres undefined)	76.9%
O=C(CS(=O)c1oc(-c2cccs2)nc1S(=O)(=O)c1ccc(Br)cc1)c1ccccc1 (centres undefined)	92.6%
O=C(N=c1oc2ccccc2cc1-c1cc2ccccc2[nH]1)Nc1ccc(Cl)cc1	86.2%
CCc1cccc2c3c(sc12)C(c1ccc(F)cc1)C(C#N)=C(N)O3 (centres undefined)	33.6%
C/C(=C\C(=O)c1ccc(Cl)cc1)c1ccc(Cl)cc1	83.9%
COc1cc(/C=C/c2ccccc2)cc(OC)c1	86.6%
O=C(Nc1ccc(I)cc1F)c1cc(I)ccc1O	-13.4% (active)
CCOc1cccc(NC2=C(Br)C(=O)C(C)=C(C)C2=O)c1	67.5%
Cc1nc(S(=O)(=O)c2ccccc2)c(S(=O)(=O)Cc2ccc([N+](=O)[O-])cc2)o1	103%
Nc1nc(Cl)cc(=O)n1Cc1ccccc1	88.1%

SMILES	growth
Oc1ccc(C#CCOc2ccccc2)cc1CNCCN(Cc1ccccn1)Cc1ccccn1	16.7%
c1ccc(Nc2cc(-c3cccnc3)[nH]n2)cc1	105%
CNCCCNc1nc2ccccc2c2c(=O)c3cc(OC)ccc3sc12	79.6%
Cc1nc2ccccc2n1CC1C(=O)NC(=O)NC1=O	102%
COc1ccc(OC)c(/C=C/C(=O)N/N=C/c2ccc(Cl)cc2)c1	34.8%
Cc1ccc(S(=O)(=O)Oc2ccc(NC(=O)c3ccc(Cl)cc3)cc2)cc1	102%
Nc1nn(C(=O)Nc2ccc(Cc3ccccc3)cc2)c2ccc(Cl)cc12	70.1%
CC(=O)CC[C@H]1C(=O)N[C@@H](C(C)C)C(=O)N[C@@H](Cc2cc(O)cc(F)c2)C(=O)N2CCC[C@H](N2)C(=O)O[C@H](/C(C)=C/C=C/C(=O)OC(C)(C)C)C/C=C/C=C/[C@H](O)[C@H](C)[C@H]1O	42.2%
Cn1cc(-c2cc3ncnc(Nc4ccc(CC(=O)Nc5cc(C(C)(C)C)nn5C)cc4)c3s2)cn1	60%
Oc1c(I)cc(I)cc1CNCCCN(Cc1ccccn1)Cc1ccccn1	-37% (active)
COc1ccc(/C=C2\Oc3cc(OCCN4CCC(Cc5ccccc5)CC4)ccc3C2=O)cc1OC	68.6%
CC[C@H](C)C(=O)O[C@H]1CCC=C2C=C[C@H](C)[C@H](CC[C@@H]3CC=CC(=O)O3)[C@H]21	96.5%
Cc1cccc2c(=O)c3c(sc12)c(NCc1ccccc1)nc1ccccc13	84.5%
COc1cc(C2CC(c3ccc(N(C)C)cc3)=NN2C(C)=O)cc(OC)c1OC (centres undefined)	31.2%
CCCCCCNC(=O)Oc1ccc(/C(=C(\C)c2ccc(Cl)cc2)c2ccc(OCCCN(C)C)cc2)cc1	80.5%
N[C@@H](Cc1ccccc1)[C@@H](O)C(=O)NCc1ccc(F)cc1	106%
COC(=O)/C=C1\S/C(=N\Nc2ccc([N+](=O)[O-])cc2[N+](=O)[O-])N(C2CCCCC2)C1=O	60%
O=C(O)c1cn(C2CC2)c2cc(N3CCN(C(=O)Nc4nc(-c5ccccc5)cs4)CC3)c(F)cc2c1=O	9.06% (active)

What follows are compounds tested on NCI-H226 lung in the same assay as above. Settings: 10 µM unless noted.

SMILES	growth
O=c1ccc(N=Nc2ccccc2)ccc1Cl	87.7%
CCCCCCn1c(-c2ccc(C(=O)O/N=C(\N)c3ccc(OC)cc3)cc2)nc(-c2ccccc2)c1-c1ccccc1	62.6%
COc1ccc(C(=O)C[C@]2(O)C(=O)Nc3c(Cl)ccc(Cl)c32)cc1	58.8%
CCCCOc1nc2c(C)cccc2cc1-c1cc(-c2ccc(Cl)cc2)nc(-c2ccc(Cl)cc2)c1	100%
CSc1ncccc1C(=O)OCC(=O)Nc1oc(C)c2c(C)n[nH]c(=O)c12	86.3%
O=C(Oc1cccc2ccccc12)Oc1cccc2ccccc12	98.5%
COC(=O)[C@H](C)NC(=O)NC(=O)NC(=O)CI	89.2%
C[C@H](C(=O)Nc1ccc(S(N)(=O)=O)cc1)S(=O)(=O)c1ccccc1	98%
c1ccc2c(c1)Nc1ccncc1S2	84%
COc1ccc(C2CC(c3ccc(Nc4ccnc5cc(Cl)ccc45)cc3)=NN2C=O)cc1 (centres undefined)	90.5%
O=C(CS(=O)c1oc(-c2cccs2)nc1S(=O)(=O)c1ccc(Br)cc1)c1ccccc1 (centres undefined)	80.8%
O=C(N=c1oc2ccccc2cc1-c1cc2ccccc2[nH]1)Nc1ccc(Cl)cc1	95.9%
CCc1cccc2c3c(sc12)C(c1ccc(F)cc1)C(C#N)=C(N)O3 (centres undefined)	29.1%
C/C(=C\C(=O)c1ccc(Cl)cc1)c1ccc(Cl)cc1	90.9%
COc1cc(/C=C/c2ccccc2)cc(OC)c1	92%
O=C(Nc1ccc(I)cc1F)c1cc(I)ccc1O	-4.51% (active)
CCOc1cccc(NC2=C(Br)C(=O)C(C)=C(C)C2=O)c1	72%
Cc1nc(S(=O)(=O)c2ccccc2)c(S(=O)(=O)Cc2ccc([N+](=O)[O-])cc2)o1	88%
Nc1nc(Cl)cc(=O)n1Cc1ccccc1	87.6%

SMILES	growth
Oc1ccc(C#CCOc2ccccc2)cc1CNCCN(Cc1ccccn1)Cc1ccccn1	8.23% (active)
c1ccc(Nc2cc(-c3cccnc3)[nH]n2)cc1	94.1%
CNCCCNc1nc2ccccc2c2c(=O)c3cc(OC)ccc3sc12	95.6%
Cc1nc2ccccc2n1CC1C(=O)NC(=O)NC1=O	114%
COc1ccc(OC)c(/C=C/C(=O)N/N=C/c2ccc(Cl)cc2)c1	73.1%
Cc1ccc(S(=O)(=O)Oc2ccc(NC(=O)c3ccc(Cl)cc3)cc2)cc1	109%
Nc1nn(C(=O)Nc2ccc(Cc3ccccc3)cc2)c2ccc(Cl)cc12	63.5%
CC(=O)CC[C@H]1C(=O)N[C@@H](C(C)C)C(=O)N[C@@H](Cc2cc(O)cc(F)c2)C(=O)N2CCC[C@H](N2)C(=O)O[C@H](/C(C)=C/C=C/C(=O)OC(C)(C)C)C/C=C/C=C/[C@H](O)[C@H](C)[C@H]1O	76.8%
Cn1cc(-c2cc3ncnc(Nc4ccc(CC(=O)Nc5cc(C(C)(C)C)nn5C)cc4)c3s2)cn1	38%
Oc1c(I)cc(I)cc1CNCCCN(Cc1ccccn1)Cc1ccccn1	-78.4% (active)
COc1ccc(/C=C2\Oc3cc(OCCN4CCC(Cc5ccccc5)CC4)ccc3C2=O)cc1OC	69.6%
CC[C@H](C)C(=O)O[C@H]1CCC=C2C=C[C@H](C)[C@H](CC[C@@H]3CC=CC(=O)O3)[C@H]21	107%
Cc1cccc2c(=O)c3c(sc12)c(NCc1ccccc1)nc1ccccc13	76.3%
COc1cc(C2CC(c3ccc(N(C)C)cc3)=NN2C(C)=O)cc(OC)c1OC (centres undefined)	79.6%
CCCCCCNC(=O)Oc1ccc(/C(=C(\C)c2ccc(Cl)cc2)c2ccc(OCCCN(C)C)cc2)cc1	110%
N[C@@H](Cc1ccccc1)[C@@H](O)C(=O)NCc1ccc(F)cc1	103%
COC(=O)/C=C1\S/C(=N\Nc2ccc([N+](=O)[O-])cc2[N+](=O)[O-])N(C2CCCCC2)C1=O	80.7%
O=C(O)c1cn(C2CC2)c2cc(N3CCN(C(=O)Nc4nc(-c5ccccc5)cs4)CC3)c(F)cc2c1=O	46.8%
